# Assay results taken from PubChem BioAssay.
# The source made the active and inactive calls. Unless noted, the rule behind the calls is not given here.
# Experiments:
# [1] = resazurin metabolic signal in HepG2 cells – cell-based, resazurin fluorescence, 24 h, PK04 Diversity Set, profiling panel (AID 1172); details: HepG2 viability, higher = more signal
# [2] = budding yeast growth changes without added modifier – OD600, strain BY4716, 24 h, basal condition, primary screen (AID 1173); details: S. cerevisiae BY4716 growth, OD600, 24 h; higher = more signal, called active from +8 up or from −8 down
# [3] = viability profiling in MM1S myeloma cells – cell-based, resazurin fluorescence, basal, 24 h, PK04 Diversity Set, profiling panel (AID 1174); details: higher = more signal, called active from +8 up or from −8 down;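 note: MM1S multiple myeloma cell line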
# [4] = target: Dihydroorotate dehydrogenase (quinone), mitochondrial (Plasmodium falciparum (isolate 3D7)) (UniProt Q08210); experiment: inhibition of P. falciparum DHODH – biochemical, C-terminal His tag, absorbance 600 nm, primary screen (AID 1175); details: PfDHODH enzyme, DCIP absorbance 600 nm; higher = more signal, called active from +8 up or from −8 down;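 note: recombinant parasite enzyme with a five histidine tag at its C terminus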
# Sequence of Dihydroorotate dehydrogenase (quinone), mitochondrial (Plasmodium falciparum (isolate 3D7)) (Q08210 whole entry, looked up): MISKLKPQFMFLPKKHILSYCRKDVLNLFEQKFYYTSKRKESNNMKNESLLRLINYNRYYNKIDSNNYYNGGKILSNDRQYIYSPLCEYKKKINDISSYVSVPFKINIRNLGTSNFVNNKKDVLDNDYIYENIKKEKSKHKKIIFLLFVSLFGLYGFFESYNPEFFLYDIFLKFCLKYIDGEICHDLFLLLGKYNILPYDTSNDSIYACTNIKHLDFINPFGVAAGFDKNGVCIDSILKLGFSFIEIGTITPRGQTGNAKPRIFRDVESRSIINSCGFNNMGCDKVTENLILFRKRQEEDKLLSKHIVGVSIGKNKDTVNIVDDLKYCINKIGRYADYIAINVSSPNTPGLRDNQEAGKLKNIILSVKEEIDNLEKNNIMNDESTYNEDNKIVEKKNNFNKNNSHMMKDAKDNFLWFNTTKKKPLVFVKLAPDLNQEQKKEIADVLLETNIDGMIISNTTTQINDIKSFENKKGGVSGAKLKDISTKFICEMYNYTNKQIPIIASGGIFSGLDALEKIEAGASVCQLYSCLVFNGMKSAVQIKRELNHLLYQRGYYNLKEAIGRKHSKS
# [5] = inhibition of PAO1 biofilm formation – strain PAO1, LB-PBS medium, absorbance 600 nm, primary screen (AID 1176); details: P. aeruginosa PAO1 growth/biofilm, A600, 12 h; higher = more signal
# [6] = growth modulation of vineyard yeast isolate – strain RM11-1a, OD600, basal, 24 h, primary screen (AID 1177);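 note: cultures grown under basal conditions with no added stressor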; details: S. cerevisiae RM11-1a growth, OD600, 24 h; higher = more signal, called active from +8 up or from −8 down
# [7] = growth of efflux-deficient E. coli DRC39 – strain DRC39, OD650, 24 h, E. coli filamentation inducers, primary screen (AID 1178);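 note: growth measured as culture turbidity by optical density at 650 nm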; details: E. coli DRC39 acrAB, higher = more signal, called active from +8 up or from −8 down
# [8] = growth of efflux-deficient E. coli DRC39 – strain DRC39, OD650, 48 h, E. coli filamentation inducers, primary screen (AID 1179);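 note: screen aims at cell division blockers that make cells filament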; details: E. coli DRC39 delta-acrAB growth, higher = more signal, called active from +8 up or from −8 down
# [9] = viability profiling in RPMI8226 myeloma cells – cell-based, resazurin fluorescence, basal, 24 h, PK04 Diversity Set, profiling panel (AID 1180); details: higher = more signal;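 note: RPMI8826 multiple myeloma cell line at 5000 cells per well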
# [10] = target: E3 ubiquitin-protein ligase XIAP (Homo sapiens) (UniProt P98170); experiment: small molecules binding XIAP protein – biophysical, small-molecule microarray, fluorescence 635 nm, primary screen (AID 1181); details: higher = more signal;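 note: score merges 667 nm emission and signal to noise over triplicate slides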
# Sequence of E3 ubiquitin-protein ligase XIAP (Homo sapiens) (P98170 whole entry, looked up, the tested form may be a part): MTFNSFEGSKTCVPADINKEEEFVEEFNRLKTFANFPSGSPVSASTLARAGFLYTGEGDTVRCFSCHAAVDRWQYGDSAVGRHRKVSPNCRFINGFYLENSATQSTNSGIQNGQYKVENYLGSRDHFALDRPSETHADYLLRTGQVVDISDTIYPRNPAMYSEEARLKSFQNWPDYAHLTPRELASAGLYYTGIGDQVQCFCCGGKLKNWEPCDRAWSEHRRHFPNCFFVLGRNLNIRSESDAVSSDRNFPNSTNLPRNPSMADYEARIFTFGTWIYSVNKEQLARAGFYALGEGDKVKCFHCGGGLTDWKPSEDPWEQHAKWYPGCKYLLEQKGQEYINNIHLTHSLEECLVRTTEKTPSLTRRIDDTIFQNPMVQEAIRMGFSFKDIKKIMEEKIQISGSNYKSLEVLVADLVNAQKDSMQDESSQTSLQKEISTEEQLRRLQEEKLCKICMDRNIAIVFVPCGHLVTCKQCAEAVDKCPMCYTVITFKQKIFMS
# [11] = test system: XIP peptide (Xip251-270) binding; experiment: XIP fragment 251-270 binding compounds – biochemical, small-molecule microarray, fluorescence 635/667 nm, 0.1 µg/mL protein, primary screen (AID 1182); details: fluorescent protein binding, 635 nm, higher = more signal, called active from +8 up or from −8 down
# [12] = test system: XIP peptide (Xip251-270); experiment: compounds binding XIP fragment 251-270 – biochemical, small-molecule microarray, fluorescence 635/667 nm, 0.5 µg/mL protein, primary screen (AID 1183); details: fluorescence 635 nm, higher = more signal
# [13] = blood-stage malaria parasite viability loss – strain 3D7, DAPI fluorescence, 100 nL, primary screen (AID 1184);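 note: parasites grown inside human red blood cells in medium with human serum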; details: P. falciparum 3D7 growth, 3 d, higher = more signal
# [14] = target: Homeobox protein Hox-A13 (Mus musculus) (UniProt Q62424); experiment: disruptors of Hoxa13 oligonucleotide interaction – biochemical, fluorescence polarization, labeled oligonucleotide, primary screen (AID 1185); details: Hoxa13:DNA binding, 15 min, higher = more signal, called active from +8 up or from −8 down
# Sequence of Homeobox protein Hox-A13 (Mus musculus) (Q62424 whole entry, looked up): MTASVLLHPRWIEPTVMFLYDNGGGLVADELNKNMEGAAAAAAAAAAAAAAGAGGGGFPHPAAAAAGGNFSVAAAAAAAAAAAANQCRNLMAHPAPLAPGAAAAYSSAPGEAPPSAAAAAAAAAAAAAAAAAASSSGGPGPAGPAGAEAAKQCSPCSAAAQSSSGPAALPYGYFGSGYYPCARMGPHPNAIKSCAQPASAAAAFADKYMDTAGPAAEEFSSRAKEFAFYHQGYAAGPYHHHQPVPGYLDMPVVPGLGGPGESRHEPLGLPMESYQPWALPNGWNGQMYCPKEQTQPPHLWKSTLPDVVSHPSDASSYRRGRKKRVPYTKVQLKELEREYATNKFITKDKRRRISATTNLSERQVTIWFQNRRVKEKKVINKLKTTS
# [15] = blockers of DNA damage checkpoint Chk1 activation – imaging, HeLa, hydroxyurea, phospho-Chk1 antibody, percent positive cells, primary screen (AID 1186); details: hydroxyurea-induced phospho-Chk1 immunofluorescence imaging, higher = more signal
# [16] = blockers of DNA damage checkpoint Chk1 activation – imaging, HeLa, hydroxyurea, phospho-Chk1 nuclear intensity, primary screen (AID 1187); details: hydroxyurea-induced phospho-Chk1 immunofluorescence imaging, higher = more signal
Compound,z-score [1],z-score [2],z-score [3],composite z-score [4],z-score [5],z-score [6],z-score [7],z-score [8],z-score [9],composite z-score [10],composite z-score [11],composite z-score [12],z-score [13],z-score [14],z-score [15],z-score [16]
CN1C(=O)C2C=CC(C(O)Cc3ccccc3)N(Nc3ccccc3)C2C1=O (centres undefined),-0.355,-0.836 (inactive),-0.808 (inactive),0.295 (inactive),1.07 (inactive),0.217 (inactive),-0.553 (inactive),-0.801 (inactive),-0.541,-0.189,-0.0041 (inactive),0.508,0.538,-4.51 (inactive),-0.444 (inactive),-0.889 (inactive)
CCOC(=O)[C@H]1C/C=C/C[C@H](C(=O)OCC)C(=O)O[C@H]2[C@@H](OC)O[C@H](CO)[C@@H](OC(=O)Nc3ccc(C#N)cc3)[C@@H]2OC1=O,-4.61,0.516 (inactive),-8.87 (active),-1.26 (inactive),1.94 (inactive),-0.166 (inactive),1.1 (inactive),1.58 (inactive),-7.15,0.122,1.09 (inactive),0.84,-2.07,-1.69 (inactive),-0.892 (inactive),-1.88 (inactive)
COC(=O)[C@@]1(Cc2ccc(F)cc2)[C@@H]2[C@@H](CC(=O)[C@H]2CC(=O)C(=O)N(C)C)CN1C(=O)c1ccccc1,-2.11,1.52 (inactive),-1.4 (inactive),-0.363 (inactive),0.784 (inactive),0.438 (inactive),-0.287 (inactive),-0.13 (inactive),-2.97,0.0253,0.502 (inactive),0.588,-1.11,-3.94 (inactive),0.0598 (inactive),0.186 (inactive)
COC(=O)[C@@]1(Cc2ccccc2)[C@H]2c3cc(C(=O)N(C)C)n(CCSCCO)c3C[C@H]2CN1C(=O)c1ccccc1,-0.821,0.319 (inactive),-0.345 (inactive),-0.394 (inactive),0.15 (inactive),0.152 (inactive),-0.976 (inactive),-0.68 (inactive),-0.151,0.212,0.115 (inactive),0.443,-0.522,-4.76 (inactive),0.585 (inactive),0.248 (inactive)
CO[C@H]1O[C@H](CO)[C@@H](OC(=O)Nc2ccc(Br)cc2)[C@H](OC(=O)c2cc3ccccc3[nH]2)[C@H]1OC(=O)c1cc2ccccc2[nH]1,-3.36,-0.98 (inactive),-2.32 (inactive),-1.2 (inactive),1.16 (inactive),-1.02 (inactive),1.21 (inactive),1.78 (inactive),-4.77,-0.0011,1.36 (inactive),0.716,-1.64,-2.09 (inactive),-0.547 (inactive),-0.872 (inactive)
C=CCN1C(=O)[C@]2(O[C@H](CCO)[C@@H]([Si](C)(C)c3ccc(OC)cc3)[C@@H]2C)c2cc(N3C(=O)c4cccc5cccc3c45)ccc21,-5.43,1.7 (inactive),-8.43 (active),1.72 (inactive),0.662 (inactive),6.52 (inactive),2.21 (inactive),1.44 (inactive),-6.23,0.0374,0.966 (inactive),0.749,-2.74,-3.37 (inactive),-2.42 (inactive),-1.91 (inactive)
[N-]=[N+]=Nc1ccccc1C[C@]1(C(=O)NCC(O)CO)N=C(c2ccc(OCCCO)cc2)O[C@H]1c1ccccc1N=[N+]=[N-] (some centres undefined),-1.01,-1.14 (inactive),-2.08 (inactive),0.139 (inactive),-0.428 (inactive),1.52 (inactive),-0.0211 (inactive),0.622 (inactive),-1.99,0.0968,0.0936 (inactive),-0.316,-2.44,-5.33 (inactive),-0.467 (inactive),-0.312 (inactive)
Cc1ccc(C(C)CC(O)C2C=CC3C(=O)N(C)C(=O)C3N2NC(=O)OC(C)(C)C)o1 (centres undefined),-0.427,-0.626 (inactive),-0.076 (inactive),-0.166 (inactive),0.434 (inactive),0.66 (inactive),-0.107 (inactive),-0.354 (inactive),0.0437,0.12,3.24 (inactive),0.709,0.556,-3.33 (inactive),-0.158 (inactive),-0.168 (inactive)
CCOC(=O)C[C@H]1[C@H](OC(=O)c2ccc(C(=O)c3ccccc3)cc2)[C@@H](NC(=O)c2ccc(-c3ccccc3)cc2)c2cc(OCCCO)ccc2N1C(=O)c1ccccc1,-0.587,-0.0317 (inactive),-0.27 (inactive),-0.972 (inactive),0.0429 (inactive),-0.469 (inactive),-0.486 (inactive),-0.566 (inactive),-0.387,0.0153,0.233 (inactive),0.549,-0.786,-1.36 (inactive),0.428 (inactive),0.303 (inactive)
